This is an account of results in PubChem BioAssay (EPA / NIEHS).

Inconclusive results are not listed. The source made the active and inactive calls. The calls were made as follows: active = hit-call score of the fitted dose curve at least 0.9, where 1 is the maximum; inconclusive = response in the unintended direction; inactive = score below 0.9.

Chain of Cellular tumor antigen p53 (Homo sapiens) (P04637 whole entry, looked up): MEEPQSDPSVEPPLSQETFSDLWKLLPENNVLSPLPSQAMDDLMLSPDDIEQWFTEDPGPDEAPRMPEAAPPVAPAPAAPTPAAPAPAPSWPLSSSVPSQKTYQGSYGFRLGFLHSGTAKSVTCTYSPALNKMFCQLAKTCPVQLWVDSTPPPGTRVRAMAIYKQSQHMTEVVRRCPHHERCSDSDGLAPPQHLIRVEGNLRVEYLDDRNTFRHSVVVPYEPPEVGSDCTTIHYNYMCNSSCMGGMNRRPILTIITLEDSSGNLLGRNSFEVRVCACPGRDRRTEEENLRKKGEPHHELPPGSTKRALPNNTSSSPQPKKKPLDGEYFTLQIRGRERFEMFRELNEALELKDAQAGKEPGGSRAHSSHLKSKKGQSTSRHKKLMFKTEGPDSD

The target of this assay is Cellular tumor antigen p53 (Homo sapiens) (UniProt P04637). In words: TOX21_p53_BLA_p5_ratio: Tox21 HCT-116 p53 Agonism Beta-lactamase Assay, Ratio, Phase 5 (AID 2283599). An outline of the steps:
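HCT-116 p53-bla cells (4000/well) plated 5 h, dosed with compound (217-fold DMSO dilution) for 16 h at 37 C; CCF4-AM substrate 2 h at room temperature. Activity is the 460/530 nm emission ratio (405 nm excitation), fitted in gain-of-signal direction versus DMSO.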
For `C=C[C@@H](C)CCC=C(C)C`, the result was inactive.

In the case of `CC(C)Oc1ccccc1O`, the result was inactive.

In the case of `CC(C)=CCO`, the outcome was inactive.

Take `CC1=CCC2C(C1)C2(C)C` (configuration not stated): the result was inactive.

Consider `CN1[C@@H]2CC(OC(=O)[C@H](CO)c3ccccc3)C[C@H]1[C@@H]1O[C@@H]12` (some centres not stated), for which the result was inactive.

For `CCCCCCCCCCCCCOS(=O)(=O)O`, the AC50 was 85.4 µM (active).

Turning to `CC(C)(C)NC(N)=O`, the result was inactive.

As for `OC[C@H]1O[C@H](O[C@]2(CCl)O[C@H](CCl)[C@@H](O)[C@@H]2O)[C@H](O)[C@@H](O)[C@H]1Cl`, the outcome was inactive.

As to `CC(C)(N)CO`, the outcome was inactive.

`CCCCNC(=O)NS(=O)(=O)c1ccc(C)cc1`: the result was inactive.

Regarding `CC(C=O)Cc1ccc(C(C)C)cc1` (configuration not stated), the result was inactive.

For the compound `CC(=O)c1c(C)cc(C(C)(C)C)cc1C`, the outcome was inactive.

For the compound `CCCCCOC(=O)CCC`, the result was inactive.

For `OCC(CO)(CO)COCC(CO)(CO)CO`, the outcome was inactive.

For `O=C(O)CCSCCC(=O)O`, the outcome was inactive.

For `CC(=O)Nc1ccc(CC(=O)O)cc1`, the outcome was inactive.

For the compound `CCCCCC(CO)CCC` (configuration not stated), the result was inactive.

Turning to `O=C(OCc1ccccc1)C(=O)OCc1ccccc1`, the outcome was inactive.

`C=COCCOCCOCCOC=C`: the result was inactive.

With `CC(C#N)(CCC(=O)O)N=NC(C)(C#N)CCC(=O)O` (configuration not stated), the result was inactive.

Regarding `CCCCCCOC(=O)CC`, the outcome was inactive.

In the case of `Cc1ccc(Nc2ccc(O)c3c2C(=O)c2ccccc2C3=O)cc1`, the outcome was inactive.

For `CC(C)=CCCC(C)=CCCC(C)=CCO`, the result was inactive.

As to `CC1(C)C(=O)N(Br)C(=O)N1Cl`, the outcome was inactive.

On to `CC(C)c1ccc(C(C)C)cc1`, for which the result was inactive.

On to `Nc1ccc(S(=O)(=O)O)c(N)c1`, for which the outcome was inactive.

Consider `C=CCOC(=O)CCC1CCCCC1`, for which the result was inactive.
